From PubChem BioAssay AID1159580 (chemical genetic matrix, 2015)
Out of some 5,500 compounds screened, about 2,000 (36%) were called active. Not shown: some 18% with an inconclusive outcome. No stated cut-off is given here; in the data, active means normalized growth mostly below about 0.91 (no sharp cut-off); inconclusive means no clear call, values can overlap the other calls; inactive means mostly above about 0.92. Some of the results follow.

Assay: chemical genetic growth profiling, strain panel (AID 1159580);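 further: tested at 20 µM; growth read once vehicle control cultures reached saturation at 30 °C; 1 = growth at the plate median or of vehicle wells; lower values mean less growth of the strain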
Conditions: growth OD

Measured: normalized growth

CCCCC/C=C\C/C=C\C/C=C\C/C=C\CCCC(=O)O
active: S. cerevisiae deletion strains, locus YKR001C, strain vps1, hits give low values 0.857 | S. cerevisiae deletion strains, locus YLR262C, strain YPT6 (second series), hits give low values 0.856 | S. cerevisiae deletion strains, locus YNL071W, strain lat1, hits give low values 0.857 | S. cerevisiae deletion strains, locus YNL307C, strain MCK1, hits give low values 0.733
inactive: S. cerevisiae deletion strains, locus YJR043C, strain POL32, hits give low values 0.975 | S. cerevisiae deletion strains, locus YJR075W, strain HOC1, hits give low values 0.968 | S. cerevisiae deletion strains, locus YKL009W, strain mrt4, hits give low values 0.982 | S. cerevisiae deletion strains, locus YKL068W, hits give low values 0.973 | S. cerevisiae deletion strains, locus YKL085W, strain MDH1 (second series), hits give low values 0.958 | S. cerevisiae deletion strains, locus YKL085W, strain MDH1, hits give low values 0.958 | S. cerevisiae deletion strains, locus YKL160W, strain elf1, hits give low values 0.98 | S. cerevisiae deletion strains, locus YKL190W, strain CNB1, hits give low values 0.987 | S. cerevisiae deletion strains, locus YKR026C, strain gcn3, hits give low values 0.944 | S. cerevisiae deletion strains, locus YKR091W, strain srl3, hits give low values 0.967 | S. cerevisiae deletion strains, locus YLL001W, strain dnm1, hits give low values 0.96 | S. cerevisiae deletion strains, locus YLL026W, hits give low values 0.976 | S. cerevisiae deletion strains, locus YLL041C, strain sdh2, hits give low values 0.975 | S. cerevisiae deletion strains, locus YLR027C, strain aat2, hits give low values 0.978 | S. cerevisiae deletion strains, locus YLR039C, strain RIC1, hits give low values 0.686 | S. cerevisiae deletion strains, locus YLR058C, strain SHM2, hits give low values 0.972 | S. cerevisiae deletion strains, locus YLR102C, strain apc9, hits give low values 0.971 | S. cerevisiae deletion strains, locus YLR221C, strain rsa3, hits give low values 0.972 | S. cerevisiae deletion strains, locus YLR258W, strain gsy2, hits give low values 0.966 | S. cerevisiae deletion strains, locus YLR262C, strain YPT6, hits give low values 0.719 | S. cerevisiae deletion strains, locus YLR268W, strain sec22, hits give low values 1.01 | S. cerevisiae deletion strains, locus YLR320W, strain mms22, hits give low values 0.884 | S. cerevisiae deletion strains, locus YLR330W, strain CHS5, hits give low values 0.984 | S. cerevisiae deletion strains, locus YLR342W, strain FKS1 (second series), hits give low values 0.942 | S. cerevisiae deletion strains, locus YLR342W, strain FKS1, hits give low values 0.969 | S. cerevisiae deletion strains, locus YLR357W, strain rsc2, hits give low values 0.935 | S. cerevisiae deletion strains, locus YLR370C, strain arc18, hits give low values 0.964 | S. cerevisiae deletion strains, locus YLR371W, strain rom2, hits give low values 0.975 | S. cerevisiae deletion strains, locus YLR384C, strain iki3, hits give low values 0.982 | S. cerevisiae deletion strains, locus YLR418C, strain cdc73, hits give low values 0.953 | S. cerevisiae deletion strains, locus YML016C, strain PPZ1, hits give low values 1 | S. cerevisiae deletion strains, locus YML032C, strain rad52, hits give low values 0.967 | S. cerevisiae deletion strains, locus YML120C, strain ndi1, hits give low values 0.986 | S. cerevisiae deletion strains, locus YML124C, strain tub3, hits give low values 0.983 | S. cerevisiae deletion strains, locus YMR058W, strain fet3, hits give low values 0.919 | S. cerevisiae deletion strains, locus YMR078C, strain ctf18, hits give low values 0.964 | S. cerevisiae deletion strains, locus YMR125W, strain sto1, hits give low values 0.977 | S. cerevisiae deletion strains, locus YMR129W, hits give low values 0.977 | S. cerevisiae deletion strains, locus YMR205C, strain PFK2, hits give low values 0.919 | S. cerevisiae deletion strains, locus YMR223W, strain ubp8, hits give low values 0.953 | S. cerevisiae deletion strains, locus YMR231W, strain pep5, hits give low values 0.974 | S. cerevisiae deletion strains, locus YMR263W, strain SAP30, hits give low values 1 | S. cerevisiae deletion strains, locus YMR307W, strain GAS1, hits give low values 0.966 | S. cerevisiae deletion strains, locus YNL067W, strain RPL9B, hits give low values 0.987 | S. cerevisiae deletion strains, locus YNL128W, strain TEP1, hits give low values 0.995 | S. cerevisiae deletion strains, locus YNL153C, strain GIM3, hits give low values 1 | S. cerevisiae deletion strains, locus YNL209W, strain ssb2, hits give low values 0.983 | S. cerevisiae deletion strains, locus YNL233W, strain BNI4, hits give low values 0.981 | S. cerevisiae deletion strains, locus YNL248C, strain rpa49, hits give low values 0.972 | S. cerevisiae deletion strains, locus YNL250W, strain rad50, hits give low values 0.924 | S. cerevisiae deletion strains, locus YNL271C, strain bni1, hits give low values 0.973 | S. cerevisiae deletion strains, locus YNL298W, strain CLA4, hits give low values 0.956 | S. cerevisiae deletion strains, locus YNL322C, strain KRE1 (second series), hits give low values 0.996 | S. cerevisiae deletion strains, locus YNL322C, strain KRE1, hits give low values 0.986 | S. cerevisiae deletion strains, locus YNR049C, strain mso1, hits give low values 0.971 | S. cerevisiae deletion strains, locus YNR052C, strain pop2, hits give low values 0.977 | S. cerevisiae deletion strains, locus YOL006C, strain TOP1, hits give low values 0.836 | S. cerevisiae deletion strains, locus YOL012C, strain htz1 0.8 | S. cerevisiae deletion strains, locus YOL147C, strain pex11, hits give low values 0.987 | S. cerevisiae deletion strains, locus YOR001W, strain rrp6, hits give low values 0.971 | S. cerevisiae deletion strains, locus YOR061W, strain CKA2, hits give low values 0.986 | S. cerevisiae deletion strains, locus YOR069W, strain VPS5, hits give low values 0.99 | S. cerevisiae deletion strains, locus YOR070C, strain gyp1, hits give low values 0.98 | S. cerevisiae deletion strains, locus YOR080W, strain dia2, hits give low values 0.97 | S. cerevisiae deletion strains, locus YOR083W, strain WHI5, hits give low values 0.996 | S. cerevisiae deletion strains, locus YOR106W, strain vam3, hits give low values 0.978 | S. cerevisiae deletion strains, locus YOR136W, strain idh2, hits give low values 0.965 | S. cerevisiae deletion strains, locus YOR144C, strain elg1, hits give low values 0.986 | S. cerevisiae deletion strains, locus YOR184W, strain ser1, hits give low values 0.895 | S. cerevisiae deletion strains, locus YOR265W, strain rbl2, hits give low values 0.978 | S. cerevisiae deletion strains, locus YOR270C, strain vph1, hits give low values 0.924 | S. cerevisiae deletion strains, locus YOR290C, strain snf2, hits give low values 0.89 | S. cerevisiae deletion strains, locus YOR316C, strain cot1, hits give low values 0.982 | S. cerevisiae deletion strains, locus YPL051W, strain arl3, hits give low values 0.985 | S. cerevisiae deletion strains, locus YPL055C, strain LGE1, hits give low values 0.972 | S. cerevisiae deletion strains, locus YPL078C, strain atp4, hits give low values 0.967 | S. cerevisiae deletion strains, locus YPL106C, strain sse1, hits give low values 0.931 | S. cerevisiae deletion strains, locus YPL240C, strain hsp82, hits give low values 0.978 | S. cerevisiae deletion strains, locus YPL241C, strain CIN2, hits give low values 0.986 | S. cerevisiae deletion strains, locus YPR119W, strain clb2, hits give low values 0.969 | S. cerevisiae deletion strains, locus YPR141C, strain kar3, hits give low values 0.975 | S. cerevisiae deletion strains, locus YPR163C, strain tif3, hits give low values 0.965 | S. cerevisiae deletion strains, locus YPR167C, strain met16, hits give low values 0.986 | S. cerevisiae deletion strains, strain wtn01, hits give low values 0.972 | S. cerevisiae strains, strain wild type, hits give low values 0.976
